These results are taken from the supplement of paper PMC6555819.

For the assay, the system named is VDR:RXRa (NR concentration 270 nM, RXRa partner concentration 90 nM). The assay is described as follows: PBM binding z-score (relative to random genomic background probes); higher = stronger binding; sequences stand for … in GC…GCGATTGACAGCGTAGAATGAAGG
The protocol: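 Protein-binding microarray (Agilent 4x180K custom design, double-stranded 60-nt probes: 5' GC cap, 34-nt variable region, 24-nt constant primer region; full probe sequence given). Purified or IVT nuclear receptor:RXRα heterodimers (3:1 NR:RXRα, mostly 270:90 nM) or homodimers were incubated for 1 h in PBS with 2% milk and no ligand, then detected with Alexa488 antibodies. Fluorescence from o1-orientation probes (~5 replicates averaged) was converted to z-scores against 500 random hg19 background probes. Variable regions are seed direct-repeat (DR0–DR5) sites, all their single-nucleotide variants and half-site ablations.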
CCGAGAAGGTTATGGGGCATTCAGGCAACGGTGA displayed a PBM binding z-score of 0.66.
In the case of CTTCGGAGGACAGAAGGTCAGAGCTGTCCGCTTT it was 0.953; in that of GCTAGCAGGCGATTTGGGTCACTCAATGACGGGC, -0.205.
Then CCTACTGTGCCAAAGGTCATTGATTCCAATGCTC, with 5.13; and CCTTACGGGTCACGCGGTTATAGCACGACGAGCG, with 4.4.
In the case of CAAACTAGGTCAAAGATCAAAGTCGAGCCAACCA it was 2.52; in that of GCTGCTAGGTCTACTGATGGTCAGCTAAAGCTCG, -0.746.
As to CCTACTGGGCCAAGGTCATTGATCAGTCAAAGCA, the PBM binding z-score worked out at 3.15.
In the case of GGAACGAGGGCGTTCGAGTTGATAGCATGGCGAT it was 2.22; in that of GATACAGGGTCAGTTAGAGGCCAGAGTATGGAAA, 2.97.
Then ACAGACAGATGATGAAGGTAACTCAGGCTATCAT, with 0.0494; and ATCTAAAGGTCGTGAGGTGAGTATACAGAAAGGC, with 3.73; and GCTAGTTGGTCAGTAAAAGGTCACACATCGGTCG, with 3.96.
In turn, ATCTCTAGGTAACAAGTTGAGTGAAAGAGAGGAC showed a PBM binding z-score of 0.415.
Regarding ACAGACAGGTGATGAAGGTAACTGAGGCTATCAT, the PBM binding z-score was found to be 0.346.
In the case of CGAATGAGGGCATGAGTTGATAGCAAATGCCGAT it was 1.48.
Consider TCGAGTAGGTTAGTGGCATTCAGAATGGCGTCGA, for which the PBM binding z-score is -0.261.
In the case of GCTGCTAGGTCAACTGATGGTCAGCGAAAGCTCG it was 1.73.
Regarding ATCGAAAGGCCGTGAGGTGAGTATACAGAAAGGC, the PBM binding z-score is -0.0584.
Then TCAGACAGGTGAAGGTAACTCCGGTACGCAGTCG, with 0.726.
Then TTATATAGGTAAAAGGTGAAAGTCGGTGTGGTAA, with 1.4; and CAAACTAGGTCACCGCAAGGTCAAAGTCCGCATG, with 6.39.
In the case of GCTTGTTGGTCAGTAAAAGGTCACACACCGGTCG it was 3.86; in that of ATGTCTAGGTAAAAGTTCAGTGAATCCCGAGGAT, 1.3.
Take GCTGCTAGGTCAACTGCTGGTCAGCTAAAGCTCG: the PBM binding z-score was determined as 1.38.
In the case of CCTTACTGGTCAAGGTTATAGCACGGGTGGTACG it was 0.737; in that of GCTTACGGGTCATAGGTTATAGCATGAATAGAAT, 3.91; in that of GCTGCTAGGTCAGGGTGGTCAGCTAACGGGTACG, 1.25.
In the case of ATCGAAAGGTCGACGAGGTGAGTATTCACCGTTT it was 5.38; in that of CCTACTGGGCGAAAGGTCATTGATTCCAATGCTC, 4.43.
ATCTCTAGGTAAAGATAGATCAGTGAATGCAAAT: the PBM binding z-score came out at 0.00458.
Then ATACCAAGGTGATCGTGAGGTCGTTTATACTAAC, with 3.6; and CTAGACAGGTGAGAAGGTAACTCAGCCTCGATTA, with -0.342; and TCATACAGGTAAATGCTAGGTGAAAGTCCGATCT, with 0.69.
Then ACTTACGGGTCAACGAGGTTATAGGACGCGTATA, with 7.69; and CCTAGCACGCCAGGGTCACTCAAGCATTTCGCTT, with 2.56; and CGTCCAAGGTCAAGGTCAGTTAAAGAGACTCGAA, with 4.83.
Regarding TCATATAGGTAAAAGGTGAAAATCGGTGTGGTAA, the PBM binding z-score came out at 1.65.
The sequence CCTCGGTGGACAACAGGAGGTCAGAGCTGCCAGA came in with a PBM binding z-score of 1.07.
As for CGTCCACGGTCAAAGGTCAGTGAAGAGATGACGG, the PBM binding z-score is 3.76.
